This is a sample that favours compounds with a hit; in the whole collection about 2.9% have one here.
ADAM17 inh – inhibits human ADAM17. recombinant ADAM17, EDANS/DABCYL FRET peptide cleavage. 370,000 tested, 0.83% active. inhibition, % at 6.95 µM. P78536;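 active means inhibition above the mean of compounds lying between control limits plus 3 SD, set per campaign, cut at about 8.5% in these data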;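 further: 0% = DMSO-only wells as the low control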
PLCg1 inh – inhibitors of human phospholipase C gamma1; AID 720700; purified PLC-gamma1, fluorogenic substrate, fluorescence; inhibition, % at 12.2 µM; 370,000 tested, 0.84% active; in the data active means inhibition above about 9.5%
ADAM10 inh – inhibitors of human ADAM10 | O14672 | recombinant ADAM10, EDANS/DABCYL FRET peptide cleavage, 3 h | inhibition, % at 7 µM | 370,000 tested, 0.62% active | AID 720582;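 active means inhibition above a per-campaign cutoff equal to the mean of compounds falling between control-based bounds plus 3 SD, cut at about 20% in these data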;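 further: 0% = DMSO wells while the 100% control is not disclosed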
PLC-beta3 inh – inhibitors of human phospholipase C beta3. 370,000 tested, 0.18% active. inhibition, % at 12.2 µM. Purified PLC-beta3, fluorogenic substrate, fluorescence; in the data active means inhibition above about 11%;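 further: 0% = median of compound wells on plate and 100% = full blocker control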
Target sequence (Q01970 whole entry, looked up): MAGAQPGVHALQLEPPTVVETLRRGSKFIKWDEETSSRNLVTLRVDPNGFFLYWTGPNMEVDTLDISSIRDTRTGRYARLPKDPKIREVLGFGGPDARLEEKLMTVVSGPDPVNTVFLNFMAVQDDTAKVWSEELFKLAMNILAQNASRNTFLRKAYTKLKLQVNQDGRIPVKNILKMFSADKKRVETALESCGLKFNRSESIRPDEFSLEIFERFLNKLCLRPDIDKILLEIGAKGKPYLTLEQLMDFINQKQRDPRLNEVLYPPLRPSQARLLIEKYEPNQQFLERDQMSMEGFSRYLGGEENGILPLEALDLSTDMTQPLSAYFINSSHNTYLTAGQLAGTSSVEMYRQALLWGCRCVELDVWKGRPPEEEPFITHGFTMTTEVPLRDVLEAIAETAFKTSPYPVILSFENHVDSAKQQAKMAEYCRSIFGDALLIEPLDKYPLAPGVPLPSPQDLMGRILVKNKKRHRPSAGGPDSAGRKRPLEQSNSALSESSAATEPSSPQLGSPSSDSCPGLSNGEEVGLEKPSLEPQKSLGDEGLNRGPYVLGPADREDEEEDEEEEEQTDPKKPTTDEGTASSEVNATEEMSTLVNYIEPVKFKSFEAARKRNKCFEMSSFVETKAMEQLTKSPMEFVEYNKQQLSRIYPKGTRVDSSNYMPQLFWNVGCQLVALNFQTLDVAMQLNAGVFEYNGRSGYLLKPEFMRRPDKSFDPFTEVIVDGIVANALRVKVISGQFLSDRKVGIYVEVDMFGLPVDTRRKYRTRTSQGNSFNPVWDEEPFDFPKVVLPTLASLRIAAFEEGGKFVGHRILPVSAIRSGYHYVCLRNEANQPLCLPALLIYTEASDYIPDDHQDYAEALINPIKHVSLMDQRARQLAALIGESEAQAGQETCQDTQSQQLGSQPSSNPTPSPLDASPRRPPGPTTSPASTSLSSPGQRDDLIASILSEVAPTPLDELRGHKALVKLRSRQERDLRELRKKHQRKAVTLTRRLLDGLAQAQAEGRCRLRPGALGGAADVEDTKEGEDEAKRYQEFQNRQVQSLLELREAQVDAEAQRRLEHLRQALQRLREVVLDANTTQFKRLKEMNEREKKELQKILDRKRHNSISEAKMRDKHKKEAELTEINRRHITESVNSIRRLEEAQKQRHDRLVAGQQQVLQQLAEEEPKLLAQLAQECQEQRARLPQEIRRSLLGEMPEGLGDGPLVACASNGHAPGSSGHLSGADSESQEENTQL
proKLK7 act – proKLK7 (human) activation, primary screen. P49862. purified proKLK7, EDANS-DABCYL substrate fluorescence; 100% is mature enzyme control, 0% vehicle. activation, % at 7 µM. 370,000 tested, 0.9% active;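 active means activation above the mean of all tested compounds plus 3 SD, computed per campaign excluding outliers beyond control limits, cut at about 13% in these data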
proKLK7 act conf – confirmation of human kallikrein-7 zymogen activators. shares compounds with proKLK7 act. purified proKLK7, EDANS-DABCYL substrate fluorescence; scaled: vehicle 0, mature enzyme 100. activation, % at 7 µM. 3,200 tested, 68% active;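 active means activation, as change over the incubation, above the mean of all tested compounds plus 3 SD, cut at about 13% in these data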
EDANS interfere – counter-screen for kallikrein-7 activators: EDANS-DABCYL optical interference; 3,200 tested, 80% active; EDANS-DABCYL substrate fluorescence interference, no enzyme, 4 h; solvent 0%, active enzyme control 100%; shares compounds with proKLK7 act; activation, % at 7 µM;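 active means activation above the all-compound mean plus 3 SD, ignoring values outside control-based bounds, cut at about 4.8% in these data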;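 further: value is the 4 h activation minus the activation read at time zero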
* marks the source's active call; other numbers are inactive results.

How did CCc1cc(=O)oc2c3c(cc(OCC(=O)NC4CC4)c12)OC(C)(C)CC3 do in these assays?
ADAM17 inh: inactive; PLCg1 inh: inactive; ADAM10 inh: inactive; PLC-beta3 inh: inactive; proKLK7 act: 13*; proKLK7 act conf: -86; EDANS interfere: -109

What do the screens show for `COCCCn1c(C(=O)N2CCOCC2)cc2c(=O)n3ccccc3nc21`?
ADAM17 inh: inactive; PLCg1 inh: inactive; ADAM10 inh: inactive; PLC-beta3 inh: inactive; proKLK7 act: 47*; proKLK7 act conf: 72*; EDANS interfere: 80*

What do the screens show for `COc1ccc(S(=O)(=O)N(C)C[C@@H]2Oc3c(NC(=O)Nc4cccc5ccccc45)cccc3C(=O)N([C@@H](C)CO)C[C@H]2C)cc1`?
ADAM17 inh: -3; PLCg1 inh: -4; ADAM10 inh: -14; PLC-beta3 inh: -12

Results for O=C(/C=C/c1ccc([N+](=O)[O-])cc1)OCC(=O)N1CCOCC1 ?
ADAM17 inh: -1; PLCg1 inh: -3; ADAM10 inh: -10; PLC-beta3 inh: -2; proKLK7 act: 0

Results for CCOC(=O)c1c(-c2ccccc2)oc2ccc(OCC(O)CN(C)C)cc12 (stereo not given) ?
ADAM17 inh: -144; PLCg1 inh: -369; ADAM10 inh: inactive; PLC-beta3 inh: inactive; proKLK7 act: 17*; proKLK7 act conf: -13; EDANS interfere: -11

What do the screens show for `CC1CC(=O)C2=C(C1)Nc1nc3ccccc3n1C2c1cccnc1` (stereo not given)?
ADAM17 inh: inactive; PLCg1 inh: inactive; ADAM10 inh: inactive; PLC-beta3 inh: inactive; proKLK7 act: 76*; proKLK7 act conf: 64*; EDANS interfere: 72*

Results for CC(=O)Oc1ccc2c(=O)c(N3C(=O)c4ccccc4C3=O)c(C)oc2c1C ?
ADAM17 inh: -9; PLCg1 inh: -13; ADAM10 inh: -23; PLC-beta3 inh: -27; proKLK7 act: 27*; proKLK7 act conf: 34*; EDANS interfere: 31*

Results for O=C(O)CCC(=O)c1ccc2ccc3cccc4ccc1c2c34 ?
ADAM17 inh: inactive; PLCg1 inh: inactive; ADAM10 inh: inactive; PLC-beta3 inh: inactive; proKLK7 act: 26*; proKLK7 act conf: 62*; EDANS interfere: 65*

How did COc1ccc(Cl)cc1CC1(C)C(=O)Nc2ccc(-c3ccccc3OC)cc21 (stereo not given) do in these assays?
ADAM17 inh: 6; PLCg1 inh: 2; ADAM10 inh: 5; PLC-beta3 inh: 0; proKLK7 act: 0

What do the screens show for `CC(C)(C)OC(=O)N1CCN(C(=O)c2[nH]cnc2C(=O)Nc2ccon2)CC1`?
ADAM17 inh: -1; PLCg1 inh: 2; ADAM10 inh: -3; PLC-beta3 inh: 2; proKLK7 act: 0

What do the screens show for `Oc1[nH]c2ccccc2c1N=Nc1ccccc1`?
ADAM17 inh: 4; PLCg1 inh: -3; ADAM10 inh: 10; PLC-beta3 inh: -17; proKLK7 act: 1

Results for COc1ccccc1OCc1ccc(C(=O)N2CCCCC2)o1 ?
ADAM17 inh: -1; PLCg1 inh: 0; ADAM10 inh: 4; PLC-beta3 inh: -6; proKLK7 act: 0

What do the screens show for `Cc1cc(Br)cn2c(Cc3cccc(F)c3)c(-c3ccc(C#N)cc3)nc12`?
ADAM17 inh: -7; PLCg1 inh: -12; ADAM10 inh: -22; PLC-beta3 inh: -15; proKLK7 act: -2

Results for N#CC1=C(SCC(=O)c2cc3ccccc3oc2=O)NC(=O)C(C#N)C12CCCC2 (stereo not given) ?
ADAM17 inh: -42; PLCg1 inh: -51; ADAM10 inh: -155; PLC-beta3 inh: -72; proKLK7 act: 27*; proKLK7 act conf: 55*; EDANS interfere: 54*

What do the screens show for `C[C@@]12C(=O)N(Cc3ccco3)CC(=O)N1[C@H]1c3ccccc3OC[C@@H]1[C@@H]2c1ccccc1`?
ADAM17 inh: 0; PLCg1 inh: -1; ADAM10 inh: 11; PLC-beta3 inh: 1; proKLK7 act: -1

Results for O=C(NCc1ccco1)c1nc2nc(-c3cccs3)cc(C(F)(F)F)n2n1 ?
ADAM17 inh: inactive; PLCg1 inh: inactive; ADAM10 inh: inactive; PLC-beta3 inh: inactive; proKLK7 act: 56*; proKLK7 act conf: 61*; EDANS interfere: 68*

Results for CC(C)CN(CC(C)C)C(=O)c1cc2c(=O)n3ccccc3nc2s1 ?
ADAM17 inh: -325; PLCg1 inh: -477; ADAM10 inh: inactive; PLC-beta3 inh: inactive; proKLK7 act: 22*; proKLK7 act conf: -78; EDANS interfere: -69

How did Cc1nn(C)cc1/C=N/NC(=S)Nc1ccc(Cl)cc1Cl do in these assays?
ADAM17 inh: 3; PLCg1 inh: 1; ADAM10 inh: 10; PLC-beta3 inh: -1; proKLK7 act: 0

What do the screens show for `CCOc1ccc2[nH]c(SCC(=O)OC)c([N+](=O)[O-])c2c1`?
ADAM17 inh: -5; PLCg1 inh: -143; ADAM10 inh: -15; PLC-beta3 inh: -191; proKLK7 act: 13*; proKLK7 act conf: 19*; EDANS interfere: 16*

Results for CCC1Cc2c(nc(N)c3c(N)nc(N4CCOCC4)c(C#N)c23)O1 (stereo not given) ?
ADAM17 inh: -127; PLCg1 inh: inactive; ADAM10 inh: -379; PLC-beta3 inh: inactive; proKLK7 act: 19*; proKLK7 act conf: -16; EDANS interfere: -24

Results for Oc1ccc2ccccc2c1C=Nc1ccccc1-c1nc2ccccc2[nH]1 ?
ADAM17 inh: inactive; PLCg1 inh: inactive; ADAM10 inh: inactive; PLC-beta3 inh: inactive; proKLK7 act: 38*; proKLK7 act conf: -43; EDANS interfere: -39

How did O=C(CN1CCOCC1)Nc1cccc(S(=O)(=O)N2CCCCCC2)c1 do in these assays?
ADAM17 inh: 1; PLCg1 inh: 7; ADAM10 inh: 8; PLC-beta3 inh: 2; proKLK7 act: 0

Results for CCCCNc1nccnc1-c1cccc(C=O)c1 ?
ADAM17 inh: -86; PLCg1 inh: -96; ADAM10 inh: -391; PLC-beta3 inh: -130; proKLK7 act: 212*; proKLK7 act conf: 299*; EDANS interfere: 289*

How did C=CCN(CC=C)c1nc2ccccc2nc1C(C#N)C(=O)OC(C)C (stereo not given) do in these assays?
ADAM17 inh: -229; PLCg1 inh: -298; ADAM10 inh: inactive; PLC-beta3 inh: -387; proKLK7 act: 19*; proKLK7 act conf: 22*; EDANS interfere: 22*

Results for COc1ccc(NC(=O)CNC(=O)Cn2c(C)cc3ccccc3c2=O)c(OC)c1 ?
ADAM17 inh: -1; PLCg1 inh: 2; ADAM10 inh: -10; PLC-beta3 inh: 0; proKLK7 act: 0

Results for CN(c1cccc(NC(=O)CN(c2ccc(Cl)c(Cl)c2)S(=O)(=O)c2ccccc2)c1)S(C)(=O)=O ?
ADAM17 inh: 7; PLCg1 inh: -1; ADAM10 inh: 18; PLC-beta3 inh: -3; proKLK7 act: 0

Source: PubChem (The Scripps Research Institute Molecular Screening Center)
